# From PubChem BioAssay (NCI)
# Where “and” joins values, the source holds several entries; their conditions need not be identical. Equal values may be shown once. This is part of a sample that, as a whole, favours compounds with a hit. Of some 83,000 tested, about 20% had one in any assay.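 How to read the values: 0–100, growth inhibition (40 = 60% inhibited); 0, no net growth; -100 to 0, cell death (-40 = 40% of starting cells died; -100 = all dead).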 Calls of active or inactive are those of the source. Rule for the calls: active = growth percent below 10; inactive = the rest.
# System: MDA-MB-468 breast
# Experiment: NCI-60 one-dose screen, 48 h (100 = growth as untreated, 0 = no growth, -100 = all killed)
# Details: 10 µM unless noted
row,Structure (SMILES),growth
1,COc1ccc(C(=NNS(=O)(=O)c2ccc(C)cc2)c2ccccc2)cc1OC,103% (inactive)
2,COc1cc(/C=C/C(=O)/C=C/c2cc(OC)c3c(c2)OCO3)cc2c1OCO2,76.2% (inactive)
3,N[C@@H]1CCC[C@H]1NCCCCN1C(=O)c2cccc3cc([N+](=O)[O-])cc(c23)C1=O,31.9% (inactive)
4,C=CCN(/C=C/CN(CC=C)CC=C)CC=C,99.3% (inactive)
5,CCCCCCNC(=O)Oc1ccc(/C(=C(\C)c2ccc(Cl)cc2)c2ccc(OCCCN(C)C)cc2)cc1,92% (inactive)
6,O=C(O)c1cn(C2CC2)c2cc(N3CCN(Cc4ccc5ccccc5c4O)CC3)c(F)cc2c1=O,39.2% (inactive)
7,FC(F)(F)Oc1cccc(-c2cnc3ccc(-c4ccncc4)nn23)c1,-10.5% (active)
8,O=C(CCCCCn1c2ccccc2c2c3c(c4c5ccccc5[nH]c4c21)C(=O)N(O)C3=O)N1CCOCC1,3.68% (active)
9,CCCCCCCC/C=C\CCCCCCCC(=O)OCCCCCC,95.8% (inactive)
10,COc1cccc(-c2cn3c(ccc4ccccc43)n2)c1,34.2% (inactive)
11,NC(=O)SCC(=O)Nc1ccc(S(N)(=O)=O)cc1,91.4% (inactive)
12,COc1cccc2c1C(=O)c1c(O)c3c(c(O)c1C2=O)C[C@@](O)(C(C)=O)C[C@@H]3O[C@H]1C[C@H](N)[C@H](O)[C@H](C)O1,-72.5% (active)
13,CCN(CCCCCCN1CC(=O)N(CCCCCCN(CC)Cc2ccccc2OC)CC1=O)Cc1ccccc1OC,84% (inactive)
14,O=C1CCC(=O)N1Cc1ccccc1,88.2% (inactive)
15,C=C(C)[C@@H]1CC[C@]2(C(=O)NCCNCCNCCN)CC[C@]3(C)[C@H](CC[C@@H]4[C@@]5(C)CC[C@H](O)C(C)(C)[C@@H]5CC[C@]43C)[C@@H]12,-48.6% [100 µM] (active)
16,C=C1C(=O)O[C@@H]2C[C@@H](C)[C@H](OC)CC(=O)[C@](C)(OC(C)=O)C[C@H](OC(=O)/C(C)=C\C)[C@@H]12,54.5% (inactive)
17,Cc1[nH]c2ccc(F)cc2c1CCNC(=O)C1CCN(C(=O)c2ccccc2)C1 (stereo not given),86.8% [25 µM] (inactive)
18,COc1ccc(-c2cc(-c3nnc(SCC(=O)Nc4ccc(/C(C)=N\O)cc4)n3-c3ccccc3)c3cc(OC)ccc3n2)cc1,62.4% (inactive)
19,c1ccc2c(c1)Nc1cc3ccccc3cc1N2,40.3% (inactive)
20,O=C(COc1ccc(-c2nc3ccccc3[nH]2)cc1)N=Nc1c(O)[nH]c2ccccc12,34.5% (inactive)

row,Structure (SMILES),growth
1,Cn1cc(C(=O)c2nc(-c3c[nH]c4ccccc34)no2)c2ccccc21,-4.38% (active)
2,Cn1cc(-c2csc(-c3cn(CCN)c4ccccc34)n2)c2cccnc21,23.2% (inactive)
3,CCCCN(CCCC)CCCCCCCCCCO,99.8% (inactive)
4,COc1cc(Nc2ncnc(Nc3ccc4c(n3)NC(=O)C(C)(C)O4)n2)cc(OC)c1OC,-24.5% (active)
5,Cc1cccc(NC(=O)CSc2nc3ccc([N+](=O)[O-])cc3[nH]2)c1,48.6% (inactive)
6,NC(N)=NC(N)=Nc1cc2ccccc2c2ccccc12,-14.2% (active)
7,OCCNCCNc1c2ccccc2nc2ccccc12,37.4% (inactive)
8,N=C(N)c1ccc(S(N)(=O)=O)cc1,96.8% (inactive)
9,NS(=O)(=O)c1ccc(-n2cc(CC=O)nn2)cc1,102% (inactive)
10,O=C(Nc1cccc(-n2ccc3c(NC(=O)c4ccccc4)nccc32)c1)c1cc(N2CCOCC2)cc(C(F)(F)F)c1,-32.3% (active)
11,CCCCCCCCCCCCCC[N+](C)(C)CCCCCCCCCCCCCC,21.4% (inactive)
12,Nc1nc(N)c2cc(S(=O)(=O)c3ccccc3)ccc2n1,49.9% (inactive) and 57.7% (inactive)
13,O=C1/C(=C/c2ccc([N+](=O)[O-])cc2)COc2ccc(O)cc21,77.3% (inactive)
14,CC(C)N1C(=O)S/C(=C2/SC(=O)N(C(C)C)C2=O)C1=O,94.5% (inactive)
15,CC(=O)Cc1ccccn1,120% (inactive)
16,COc1cc2nc(-c3ccc(C(F)(F)F)cc3)cc(OCCN3CCCCC3)c2cc1OC,93.6% (inactive)
17,CCOc1ccc(-c2cc(C3(S(=O)(=O)c4ccc(C)cc4)CC=CC3)on2)cc1,72% (inactive)
18,COc1cc(-c2cnc3nonc3n2)c(OC)c2c1OCO2,83.5% (inactive)
19,CN(C)CCCC1(c2ccc(F)cc2)OCc2cc(-c3cccc4[nH]ccc34)ccc21 (stereo not given),-34.5% (active)
20,CC(C)(C#N)c1cc(F)cc(C(=O)Nc2cc(Nc3ncccc3-c3ncnc4nc[nH]c34)ccc2F)c1,107% (inactive)
